Measured values as given in the supplement of paper PMC11732987, “Enantioselective OTUD7B fragment discovery through chemoproteomics screening and high-throughput optimisation” (Communications Chemistry, 2025).

How the values were obtained:
Test in all cases: log2 ratio of Biotin-Ahx-Ub-VS probe labelling (fragment/DMSO); higher = less target engagement (more negative = stronger competition), active = hit call of the paper (q ≤ 0.05, log2 ratio ≤ -1)
Conditions in all cases: compound concentration: 200 uM; treatment time: 3 h
USP19 = biological target: T1, USP19 (UniProt O94966)
T1 sequence (whole entry): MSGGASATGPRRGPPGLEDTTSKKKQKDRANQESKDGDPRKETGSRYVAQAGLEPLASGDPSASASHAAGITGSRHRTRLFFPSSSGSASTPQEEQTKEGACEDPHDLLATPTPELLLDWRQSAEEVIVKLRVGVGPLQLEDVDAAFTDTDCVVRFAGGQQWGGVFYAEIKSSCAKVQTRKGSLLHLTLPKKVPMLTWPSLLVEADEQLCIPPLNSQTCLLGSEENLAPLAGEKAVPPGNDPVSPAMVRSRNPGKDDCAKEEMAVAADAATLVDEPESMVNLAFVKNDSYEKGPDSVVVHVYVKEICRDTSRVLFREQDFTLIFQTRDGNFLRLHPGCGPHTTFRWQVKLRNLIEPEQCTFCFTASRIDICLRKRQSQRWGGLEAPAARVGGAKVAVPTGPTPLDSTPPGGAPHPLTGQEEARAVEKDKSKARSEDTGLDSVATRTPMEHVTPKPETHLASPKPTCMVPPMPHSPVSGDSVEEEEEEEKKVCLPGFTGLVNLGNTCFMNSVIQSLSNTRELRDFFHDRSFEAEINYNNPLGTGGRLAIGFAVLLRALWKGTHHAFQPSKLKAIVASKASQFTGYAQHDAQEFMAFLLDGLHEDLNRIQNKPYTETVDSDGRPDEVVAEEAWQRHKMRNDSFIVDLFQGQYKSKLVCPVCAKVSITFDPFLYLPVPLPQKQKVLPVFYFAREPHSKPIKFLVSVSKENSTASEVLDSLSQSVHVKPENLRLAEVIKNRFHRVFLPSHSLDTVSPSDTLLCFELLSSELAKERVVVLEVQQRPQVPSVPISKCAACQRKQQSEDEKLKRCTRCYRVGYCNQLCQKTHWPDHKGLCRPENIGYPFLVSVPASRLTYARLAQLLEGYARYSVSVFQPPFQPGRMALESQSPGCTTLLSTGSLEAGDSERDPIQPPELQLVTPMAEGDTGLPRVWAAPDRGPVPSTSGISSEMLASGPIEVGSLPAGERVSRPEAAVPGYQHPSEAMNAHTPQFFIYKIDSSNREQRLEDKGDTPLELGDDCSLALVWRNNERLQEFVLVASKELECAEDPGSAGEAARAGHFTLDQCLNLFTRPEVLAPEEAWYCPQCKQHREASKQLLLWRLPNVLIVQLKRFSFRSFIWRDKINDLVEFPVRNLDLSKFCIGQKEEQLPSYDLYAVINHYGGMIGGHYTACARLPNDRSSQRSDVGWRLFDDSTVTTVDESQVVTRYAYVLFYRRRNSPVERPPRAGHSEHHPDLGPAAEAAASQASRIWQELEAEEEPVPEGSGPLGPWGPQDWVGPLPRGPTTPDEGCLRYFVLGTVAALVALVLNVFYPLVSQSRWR
Outline: (§1)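 HEK293T lysate (495 µg per sample, in Tris/CHAPS/IGEPAL buffer with protease inhibitors) was treated in triplicate with fragment at 200 µM or with DMSO for 3 h. It was then treated with Biotin-Ahx-Ub-VS (0.5 µM final) for 1 h. Labelled DUBs were NeutrAvidin-enriched, digested with LysC and trypsin, and run by diaPASEF LC-MS/MS. Spectronaut label-free quantities were global-median-normalised. Values are average log2 ratios fragment/DMSO by unpaired t-test, using proteins with ≥2 unique peptides.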

USP22 = biological target: T2, USP22 (UniProt Q9UPT9)
T2 sequence (whole entry): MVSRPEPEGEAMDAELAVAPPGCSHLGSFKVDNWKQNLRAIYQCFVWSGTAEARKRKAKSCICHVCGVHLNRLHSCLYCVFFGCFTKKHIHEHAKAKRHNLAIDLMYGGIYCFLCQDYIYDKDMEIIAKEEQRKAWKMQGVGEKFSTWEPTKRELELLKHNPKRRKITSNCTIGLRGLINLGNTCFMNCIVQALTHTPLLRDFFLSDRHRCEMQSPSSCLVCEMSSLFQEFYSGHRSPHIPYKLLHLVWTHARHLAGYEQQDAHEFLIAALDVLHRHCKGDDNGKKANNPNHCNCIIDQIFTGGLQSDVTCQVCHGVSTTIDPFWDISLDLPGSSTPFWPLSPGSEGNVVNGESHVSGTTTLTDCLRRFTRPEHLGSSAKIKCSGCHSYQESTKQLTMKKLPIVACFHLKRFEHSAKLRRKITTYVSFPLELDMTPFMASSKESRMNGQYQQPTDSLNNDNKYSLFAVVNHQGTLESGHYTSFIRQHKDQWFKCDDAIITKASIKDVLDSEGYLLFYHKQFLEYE
Outline: as §1

USP24 = USP24 (UniProt Q9UPU5)
Outline: as §1

USP25 = biological target: T3, USP25 (UniProt Q9UHP3)
T3 sequence (whole entry): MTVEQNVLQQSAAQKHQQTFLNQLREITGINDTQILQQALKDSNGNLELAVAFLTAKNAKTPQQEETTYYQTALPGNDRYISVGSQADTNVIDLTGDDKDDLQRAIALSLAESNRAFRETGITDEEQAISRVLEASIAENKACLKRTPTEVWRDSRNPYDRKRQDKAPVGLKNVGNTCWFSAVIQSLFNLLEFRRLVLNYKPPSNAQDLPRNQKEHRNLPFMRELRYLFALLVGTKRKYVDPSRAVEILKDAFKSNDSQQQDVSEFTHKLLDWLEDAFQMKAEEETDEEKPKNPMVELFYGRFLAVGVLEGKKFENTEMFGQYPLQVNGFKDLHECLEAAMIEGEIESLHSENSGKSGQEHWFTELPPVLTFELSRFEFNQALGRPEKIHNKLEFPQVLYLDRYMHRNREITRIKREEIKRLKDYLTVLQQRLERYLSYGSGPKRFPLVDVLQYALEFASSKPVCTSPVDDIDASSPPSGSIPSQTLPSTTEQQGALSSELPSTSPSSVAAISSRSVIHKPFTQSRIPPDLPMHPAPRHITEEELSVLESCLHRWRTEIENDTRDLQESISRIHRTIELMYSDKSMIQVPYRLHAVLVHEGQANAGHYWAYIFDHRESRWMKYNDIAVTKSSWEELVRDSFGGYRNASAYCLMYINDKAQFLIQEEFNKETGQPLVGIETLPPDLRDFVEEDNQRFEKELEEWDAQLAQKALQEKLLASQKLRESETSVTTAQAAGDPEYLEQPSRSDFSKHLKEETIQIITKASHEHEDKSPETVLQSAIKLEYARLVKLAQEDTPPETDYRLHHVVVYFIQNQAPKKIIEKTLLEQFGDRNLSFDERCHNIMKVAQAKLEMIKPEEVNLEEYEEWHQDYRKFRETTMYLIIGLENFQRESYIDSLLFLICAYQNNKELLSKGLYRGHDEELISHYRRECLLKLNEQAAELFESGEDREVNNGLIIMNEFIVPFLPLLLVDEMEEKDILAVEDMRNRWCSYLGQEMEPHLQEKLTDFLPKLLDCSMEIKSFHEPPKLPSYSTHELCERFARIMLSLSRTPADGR
Outline: as §1

USP28 = biological target: T4, USP28 (UniProt Q96RU2)
T4 sequence (whole entry): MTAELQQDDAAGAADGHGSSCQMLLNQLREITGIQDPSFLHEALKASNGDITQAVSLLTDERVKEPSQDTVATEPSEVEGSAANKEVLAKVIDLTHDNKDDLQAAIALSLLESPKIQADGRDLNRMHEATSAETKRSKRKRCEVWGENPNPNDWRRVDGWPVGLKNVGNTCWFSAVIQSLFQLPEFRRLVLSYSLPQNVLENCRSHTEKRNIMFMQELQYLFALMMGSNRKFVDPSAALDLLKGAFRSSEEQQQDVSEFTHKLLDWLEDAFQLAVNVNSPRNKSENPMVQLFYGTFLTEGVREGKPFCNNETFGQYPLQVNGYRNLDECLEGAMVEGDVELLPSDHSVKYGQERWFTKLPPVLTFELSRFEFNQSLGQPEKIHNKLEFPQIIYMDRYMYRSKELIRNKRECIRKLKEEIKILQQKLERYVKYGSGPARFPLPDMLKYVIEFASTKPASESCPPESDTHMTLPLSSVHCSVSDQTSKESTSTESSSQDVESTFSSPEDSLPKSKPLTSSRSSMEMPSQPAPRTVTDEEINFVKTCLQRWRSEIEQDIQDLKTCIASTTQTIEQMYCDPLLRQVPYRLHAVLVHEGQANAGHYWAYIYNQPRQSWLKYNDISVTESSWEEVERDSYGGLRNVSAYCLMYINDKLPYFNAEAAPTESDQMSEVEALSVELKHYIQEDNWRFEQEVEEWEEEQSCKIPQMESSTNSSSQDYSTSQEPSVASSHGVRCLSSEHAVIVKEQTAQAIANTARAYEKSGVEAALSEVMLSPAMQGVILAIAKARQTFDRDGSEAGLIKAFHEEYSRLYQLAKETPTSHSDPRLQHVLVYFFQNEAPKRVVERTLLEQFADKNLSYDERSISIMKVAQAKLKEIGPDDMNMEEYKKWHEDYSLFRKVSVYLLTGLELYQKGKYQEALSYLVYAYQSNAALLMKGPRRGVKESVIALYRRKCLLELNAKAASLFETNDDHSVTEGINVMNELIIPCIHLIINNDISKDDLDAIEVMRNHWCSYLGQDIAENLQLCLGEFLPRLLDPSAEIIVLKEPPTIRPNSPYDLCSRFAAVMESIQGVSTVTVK
Outline: as §1

Measured: log2 ratio of Biotin-Ahx-Ub-VS probe labelling

USP24, sequence (Q9UPU5 whole entry): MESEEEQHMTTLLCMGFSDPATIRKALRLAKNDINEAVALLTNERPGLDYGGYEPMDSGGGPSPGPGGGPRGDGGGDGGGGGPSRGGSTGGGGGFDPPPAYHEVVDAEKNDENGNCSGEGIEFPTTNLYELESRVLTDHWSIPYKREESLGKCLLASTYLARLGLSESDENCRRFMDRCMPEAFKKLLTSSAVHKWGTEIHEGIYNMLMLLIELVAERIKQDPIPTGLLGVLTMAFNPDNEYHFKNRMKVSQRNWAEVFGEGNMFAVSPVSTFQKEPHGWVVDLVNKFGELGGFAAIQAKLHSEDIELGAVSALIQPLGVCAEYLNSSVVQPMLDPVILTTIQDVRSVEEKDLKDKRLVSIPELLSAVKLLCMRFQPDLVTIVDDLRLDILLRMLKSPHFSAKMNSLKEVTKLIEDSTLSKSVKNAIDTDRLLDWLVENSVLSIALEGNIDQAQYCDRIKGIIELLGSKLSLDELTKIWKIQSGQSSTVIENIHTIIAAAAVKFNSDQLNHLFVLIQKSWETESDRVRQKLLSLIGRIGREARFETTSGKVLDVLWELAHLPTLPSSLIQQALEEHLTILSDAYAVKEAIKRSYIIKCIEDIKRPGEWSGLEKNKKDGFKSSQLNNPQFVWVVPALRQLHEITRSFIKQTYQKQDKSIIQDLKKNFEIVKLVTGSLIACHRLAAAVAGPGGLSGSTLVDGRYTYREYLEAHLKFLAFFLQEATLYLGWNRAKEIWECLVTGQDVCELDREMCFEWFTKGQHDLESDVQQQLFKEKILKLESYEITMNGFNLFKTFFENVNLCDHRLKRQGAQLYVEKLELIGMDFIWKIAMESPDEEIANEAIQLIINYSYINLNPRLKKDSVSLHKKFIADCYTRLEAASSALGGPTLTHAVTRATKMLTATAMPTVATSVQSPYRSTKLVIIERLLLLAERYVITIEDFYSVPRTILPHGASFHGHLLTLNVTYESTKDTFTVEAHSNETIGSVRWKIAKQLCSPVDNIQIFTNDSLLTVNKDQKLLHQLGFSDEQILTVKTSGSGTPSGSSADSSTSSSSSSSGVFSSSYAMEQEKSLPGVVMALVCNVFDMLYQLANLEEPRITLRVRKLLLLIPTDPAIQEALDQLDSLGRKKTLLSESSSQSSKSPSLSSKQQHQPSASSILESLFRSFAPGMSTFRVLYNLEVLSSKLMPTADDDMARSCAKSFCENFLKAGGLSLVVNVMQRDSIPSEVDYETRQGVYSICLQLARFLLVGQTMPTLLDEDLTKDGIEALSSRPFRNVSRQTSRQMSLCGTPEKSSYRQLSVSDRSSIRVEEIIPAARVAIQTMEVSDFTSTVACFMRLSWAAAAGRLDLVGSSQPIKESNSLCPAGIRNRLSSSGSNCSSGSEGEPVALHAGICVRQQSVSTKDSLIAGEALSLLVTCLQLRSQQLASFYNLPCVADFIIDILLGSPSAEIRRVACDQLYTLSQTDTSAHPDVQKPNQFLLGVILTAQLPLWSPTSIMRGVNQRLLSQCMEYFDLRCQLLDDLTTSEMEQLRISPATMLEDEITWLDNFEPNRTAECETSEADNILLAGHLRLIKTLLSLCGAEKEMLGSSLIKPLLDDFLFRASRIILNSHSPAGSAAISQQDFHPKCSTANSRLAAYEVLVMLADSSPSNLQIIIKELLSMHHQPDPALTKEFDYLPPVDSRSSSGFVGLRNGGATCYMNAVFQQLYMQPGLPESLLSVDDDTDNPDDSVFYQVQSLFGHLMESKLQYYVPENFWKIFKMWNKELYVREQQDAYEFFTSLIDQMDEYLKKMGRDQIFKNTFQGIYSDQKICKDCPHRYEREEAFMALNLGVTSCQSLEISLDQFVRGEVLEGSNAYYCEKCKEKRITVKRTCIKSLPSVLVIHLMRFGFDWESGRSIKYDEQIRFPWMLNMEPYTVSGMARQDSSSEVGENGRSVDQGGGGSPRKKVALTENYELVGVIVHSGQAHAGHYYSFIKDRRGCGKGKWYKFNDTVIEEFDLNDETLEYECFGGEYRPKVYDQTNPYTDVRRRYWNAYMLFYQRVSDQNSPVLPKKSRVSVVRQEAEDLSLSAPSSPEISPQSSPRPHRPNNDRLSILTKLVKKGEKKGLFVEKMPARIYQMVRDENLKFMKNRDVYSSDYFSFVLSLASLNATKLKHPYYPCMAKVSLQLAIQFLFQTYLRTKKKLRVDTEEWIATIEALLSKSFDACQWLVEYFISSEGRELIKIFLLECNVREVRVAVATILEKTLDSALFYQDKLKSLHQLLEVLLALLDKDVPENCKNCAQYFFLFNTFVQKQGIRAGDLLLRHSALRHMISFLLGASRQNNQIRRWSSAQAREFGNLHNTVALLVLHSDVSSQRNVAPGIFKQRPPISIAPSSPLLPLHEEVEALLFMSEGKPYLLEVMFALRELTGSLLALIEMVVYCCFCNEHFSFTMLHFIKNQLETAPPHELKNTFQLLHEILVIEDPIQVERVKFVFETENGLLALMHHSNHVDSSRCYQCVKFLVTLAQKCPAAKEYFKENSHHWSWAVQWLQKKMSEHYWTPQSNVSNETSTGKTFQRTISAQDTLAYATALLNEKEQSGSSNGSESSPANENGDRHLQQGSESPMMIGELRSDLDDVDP

COc1ccc(C2CCCN2C(=O)CCl)c(OC)c1 (stereo not given)
inactive: USP19 -0.593 | USP22 -0.361 | USP24 -0.807 | USP25 -0.175 | USP28 -0.41
